PubChem BioAssay AID463173 (ICCB-Longwood Screening Facility, Harvard Medical School, 2010)
In all, about 52,000 compounds went through this assay and about 4,300 (8.3%) were called active. The entries come from a sample that favours actives as a whole. Values without a mark were called inactive. Rule as the data show it: active = survival mostly below about 52% (no sharp cut-off); inactive = mostly above about 56%.

Test system: DeltatarO mutant
Assay: growth inhibition of S. aureus wild type versus tarO mutant, primary screen, teichoic acid synthesis inhibitors, RN4220, OD600 (AID 463173)
Conditions: OD600, 18 h, stronger effect = lower value, screened at 18.75 µg/mL (by protocol)

SMILES	survival
CCOC(=O)CNC(=O)Nc1cc(C(=O)NCc2cccc(F)c2)ccc1N1CCCC1	74%
Cc1ccccc1CNC(=O)C(=O)NCC(c1ccc2c(c1)OCO2)N1CCOCC1 (configuration not stated)	87%
C=CCn1c(SCC(=O)c2cccs2)nc2sc(C)cc2c1=O	93%
COc1ccc(-c2nc3ccccc3o2)cc1NC(=O)c1ccc(OCC(C)C)cc1	40%
CCOC(=O)c1c(C)c(-c2ccccc2)n(CC(=O)Nc2ccc(OCC)cc2)c1C	73%
COC(=O)C(Cc1c[nH]c2ccccc12)NC(=O)COc1ccc(Cl)cc1Cl (configuration not stated)	46%
Cc1ccc(C(=O)Nc2ccc3nc(N4CCCCC4)cc(C)c3c2)cc1F	55%
CC(C)c1ccc(NC(=O)CCNS(=O)(=O)c2ccc3c(c2)CCCC(=O)N3)cc1	77%
CC(C)c1ccc(S(=O)(=O)NCc2ccc3c(c2)CCN3C(=O)c2ccccc2)cc1	87%
CCOC(=O)c1c(C)oc2nc(C)nc(Nc3ccc(C)c(Cl)c3)c12	89%
COc1ccc2oc(=O)c(-c3nnc(-c4ccc(C)cc4)o3)cc2c1	138%
COC(=O)/C(C#N)=C/c1ccc(-c2ccccc2)o1	75%
COc1ccccc1CNC(=O)C1CCN(c2ncnc3c2nc2n3CCCCC2)CC1	94%
CCOc1ccc(N(C)C(=O)c2oc(=O)c3ccccc3c2-c2ccccc2)cc1	55%
CCOc1ccccc1CN(CCc1ccc2c(c1)OCO2)Cc1cc(OC)c(OC)cc1OC	56%
N#Cc1cc2c(nc1SCC(=O)N1CCOCC1)CCC2	97%
Cc1cccc(N(CC(=O)NCCSCc2ccc(Cl)cc2)S(C)(=O)=O)c1C	33% (active)
CCN1CCN(c2cc(C)c3cc(NC(=O)c4cc(Cl)ccc4OC)ccc3n2)CC1	8% (active)
COc1ccc(NC(=O)c2cc(S(=O)(=O)N3CCOCC3)cn2C)cc1Cl	108%
CCc1ccc(OCC(=O)Nc2ccc3c(c2)c2ccccc2n3CC)c(Br)c1	6% (active)
COc1cc(C2c3c(-c4c(C)cc(C)cc4O)n[nH]c3C(=O)N2CCCOC(C)C)cc(OC)c1OC (configuration not stated)	86%
COc1ccc(S(=O)(=O)N(CCc2ccccc2)CC(=O)Nc2cc(Cl)ccc2C)cc1	58%
COCCCNC(=O)c1ccc(-n2c(-c3ccccc3)cc3c2CCCC3)cc1	70%

SMILES	survival
COc1ccc(NS(=O)(=O)c2cnc(N)nc2)cc1Cl	67%
CCC(C)(C)NC(=O)Cn1c(-c2ccc(C)cc2)noc1=O	86%
Cc1cc(NC2C3CC4CC(C3)CC2C4)n2ncnc2n1 (configuration not stated)	105%
Cc1ccc(-n2c(=O)c3c(c4cc(C)ccc4n3C)n(Cc3ccc(F)cc3)c2=O)cc1	116%
CC1CCN(S(=O)(=O)c2ccc3c(c2)N(CC(=O)NCCCN2CCCC(C)C2)C(=O)CS3)CC1 (configuration not stated)	75%
CC(C)Cc1cc(C(=O)O)nc(=O)[nH]1	105%
CCN(CC)CCCNC(=O)CSc1nc2nc(C)c(Cc3c(F)cccc3Cl)c(C)n2n1	146%
CCn1cc2nc(SCc3cccc(F)c3)n(CCc3ccccc3)c(=O)c2n1	71%
CCc1nn(CC(=O)NCCN(CC(C)C)CC(C)C)c(=O)c2cc3sc(C)cc3n12	68%
COc1ccc(Cn2c(CCC(=O)NCc3cccc(Cl)c3)nc3cccnc32)cc1	129%
CC(C)Oc1ccc(CN2CCc3nc(Nc4ccc5c(c4)OCCO5)ncc3C2)cc1	77%
Cc1cc(=O)oc2cc(OCC(=O)NCc3ccco3)ccc12	74%
Cc1ccc(C)c(CN2C(=O)CSc3ccc(C(=O)NCCc4ccc(Cl)cc4)cc32)c1	49%
O=C(CSc1nc2ccccc2n1Cc1ccccc1)NCc1ccccc1	95%
CN1/C(=C/C(=O)C2CCC2)Sc2ccccc21	56%
O=c1oc(-c2cccc3ncccc23)nn1Cc1ccccc1F	102%
CCC(C)NC(=O)c1ccc2c(c1)N(Cc1ccccc1F)C(=O)c1ccccc1S2=O (configuration not stated)	64%
CCc1ccccc1NC(=O)Cn1nc2c3cc(F)ccc3n(Cc3cccc(C)c3)cc-2c1=O	84%
COC(=O)c1ccc(CN(Cc2ccc(OC)c(OC)c2)S(=O)(=O)c2cc(C(=O)Nc3cccc(C)c3)ccc2F)cc1	86%
Cc1ccc(C)c(Cn2c(=O)n(Cc3ccccc3)c(=O)c3c2c2cc(C)ccc2n3C)c1	78%
Cc1ccc2nc(/C(C#N)=C/c3ccc(-c4cccc(Cl)c4)o3)[nH]c2c1	6% (active)
O=C(NCc1ccccc1)c1nc(S(=O)(=O)Cc2ccccc2)ncc1Cl	18% (active)
COc1ccc(Cl)cc1NC(=O)CCc1nc(-c2ccccc2F)no1	20% (active)

SMILES	survival
Cc1cccc(C(=O)Nc2ccc(OCc3cc(=O)n4ccc(C)cc4n3)cc2)c1	81%
CCc1ccc(-n2c(=O)c3c4c(sc3n(CC(=O)c3ccc(F)cc3)c2=O)CCC4)cc1	81%
CCOc1ccc(-c2cn3c(n2)sc2cc(C(=O)NCCCN(CC)CC)ccc23)cc1	15% (active)
O=C(Nc1cccs1)Nc1cc(C(F)(F)F)ccc1Cl	11% (active)
O=S(=O)(Nc1ccc(Br)cc1)c1ccc2nc(-c3ccccc3)[nH]c2c1	-1% (active)
COc1ccc(CC(=O)Nc2cc(-c3cn4cccnc4n3)ccc2OC)cc1	91%
COc1ccc(OC)c(-c2noc(N3CCN(c4ccc(Cl)cc4)CC3)n2)c1	88%
O=C(NCCc1ccc(Cl)cc1)c1ccc(CSCc2ccc(Cl)cc2)o1	83%
O=C(c1ccc2c(=O)n(CCc3ccccc3)c(=O)[nH]c2c1)N1CCN(c2ccc(F)cc2)CC1	111%
O=C(CSc1nc2c([nH]c3ccccc32)c(=O)n1-c1ccccc1)Nc1ccccc1F	96%
CC1=C(C(=O)Nc2ccccc2)C(c2ccc(C(=O)O)cc2)n2nc(SCC(=O)c3ccc(C)cc3)nc2N1 (configuration not stated)	82%
O=C1C2=C(Nc3ccccc3SC2c2ccc(C(F)(F)F)cc2)c2ccccc21 (configuration not stated)	16% (active)
COc1cc(-c2noc(-c3ccc(NCc4ccccc4)c([N+](=O)[O-])c3)n2)cc(OC)c1OC	79%
CCCc1cc(C(=O)Nc2c(C)nn(Cc3ccc(Cl)c(Cl)c3)c2C)no1	56%
O=C1OC2(CCCC2)OC(=O)C1=CNc1ccccc1	96%
COc1ccc(-c2nc3ccccc3o2)cc1NC(=O)c1ccc(-c2ccc(Br)cc2)o1	43% (active)
O=C(c1cc2ccc3cccnc3c2[nH]1)N1CCN(c2ccc(Cl)cc2)CC1	84%
COC(=O)c1ccc2c(=O)n(CCCCCC(=O)NCc3ccc(Cl)cc3)c(=O)[nH]c2c1	74%
CCOC(=O)c1c(C)[nH]c(CCC(=O)NCc2ccc(N(C)C)cc2)c1C	83%
CCOC(=O)c1ccc(Nc2nc3nonc3nc2Nc2cccc(C)c2C)cc1	-1% (active)
CCCCNC(=O)C1CCN(c2nc3ccccc3nc2C(F)(F)F)CC1	115%
CCOC(=O)c1c(C)[nH]c(CCC(=O)NC(C)c2ccccc2)c1C (configuration not stated)	94%
O=C(Nc1cccc(Cl)c1)c1cc(S(=O)(=O)N2CCCc3ccccc32)ccc1F	108%

SMILES	survival
O=C(CC(NCc1ccccc1)C(=O)O)NC1CCCCC1 (configuration not stated)	102%
Cc1ccc(NC(=O)Cn2c(=O)n(Cc3ccc(F)cc3)c(=O)c3cccnc32)cc1C	91%
Cc1ccc2nc(/C(C#N)=C/c3cccc(Br)c3)[nH]c2c1	3% (active)
CCOC(=O)Nc1ccc(C(=O)OC)cc1	75%
COc1ccc(Cn2c(SCc3ccc(C(=O)NCc4ccc(C)cc4)cc3)nc3cccnc32)cc1	58%
O=C(NCc1ccccc1Cl)C1CCN(C(=O)N2CCOc3ccccc32)CC1	83%
Clc1ccc(-c2nnn3c2nc(NC2CCCCC2)c2ccccc23)cc1	17% (active)
COc1ccccc1OCC(=O)NC1CC(=O)N(c2ccc3c(c2)OCCO3)C1 (configuration not stated)	67%
C=CCn1c(=O)/c(=C2/Sc3ccccc3N2CC)s/c1=C1/C(=O)NN=C1C	89%
CC(=O)Nc1ccc(S(=O)(=O)Nc2cccc(-c3ccc(N4CCCCCC4)nn3)c2)cc1	83%
COc1cc(C(=O)Oc2c(Sc3ccc(C)cc3)c(C)nn2-c2ccccc2)cc(OC)c1OC	109%
COC(=O)CC1Oc2ccccc2-n2cc(-c3ccc(C)cc3)nc21 (configuration not stated)	64%
O=C(c1ccc2c(c1)OCO2)c1cn(Cc2ccc(Cl)cc2)c2ccc(F)cc2c1=O	55% (active)
Cc1cn2c(=O)cc(COC(=O)COc3ccc(F)cc3)nc2s1	70%
O=C(NC1CCCC1)C(c1ccsc1)N(C(=O)Cc1cccs1)c1ccccc1 (configuration not stated)	86%
COCCNC(=O)c1c(NC(=O)c2cc(=O)c3cc(Cl)ccc3o2)sc2c1CCCC2	49%
C/C(Cc1nc2ccccc2[nH]1)=N/Nc1ccccc1	2% (active)
Cc1ccc(CN2C(=O)CN(C3CCC(C)CC3)C(=O)C2c2ccc(F)cc2)cc1 (configuration not stated)	91%
COc1cc(NC(=O)CCc2c(C)nc3c4c(C)cc(C)nc4nn3c2C)cc(OC)c1	74%
COc1ccccc1C(=O)Nc1nnc(S(=O)(=O)N2CCCCC2)s1	69%
CCc1ccc(NC(=O)CC2C(=O)N(c3cccc(C)c3)C(=O)N2Cc2ccc(F)cc2)cc1 (configuration not stated)	89%
COc1cccc(-c2nc(SCC(=O)Nc3ccc4c(c3)OCCO4)c(-c3ccccc3)[nH]2)c1	54%
Cc1ccc(C2CCN(C(=O)Nc3ccc(Cl)cc3)C2)cc1 (configuration not stated)	81%
